Laboratory results reported in the supplement of paper PMC12632987.

T1: USP38, Q8NB14
T1 chain: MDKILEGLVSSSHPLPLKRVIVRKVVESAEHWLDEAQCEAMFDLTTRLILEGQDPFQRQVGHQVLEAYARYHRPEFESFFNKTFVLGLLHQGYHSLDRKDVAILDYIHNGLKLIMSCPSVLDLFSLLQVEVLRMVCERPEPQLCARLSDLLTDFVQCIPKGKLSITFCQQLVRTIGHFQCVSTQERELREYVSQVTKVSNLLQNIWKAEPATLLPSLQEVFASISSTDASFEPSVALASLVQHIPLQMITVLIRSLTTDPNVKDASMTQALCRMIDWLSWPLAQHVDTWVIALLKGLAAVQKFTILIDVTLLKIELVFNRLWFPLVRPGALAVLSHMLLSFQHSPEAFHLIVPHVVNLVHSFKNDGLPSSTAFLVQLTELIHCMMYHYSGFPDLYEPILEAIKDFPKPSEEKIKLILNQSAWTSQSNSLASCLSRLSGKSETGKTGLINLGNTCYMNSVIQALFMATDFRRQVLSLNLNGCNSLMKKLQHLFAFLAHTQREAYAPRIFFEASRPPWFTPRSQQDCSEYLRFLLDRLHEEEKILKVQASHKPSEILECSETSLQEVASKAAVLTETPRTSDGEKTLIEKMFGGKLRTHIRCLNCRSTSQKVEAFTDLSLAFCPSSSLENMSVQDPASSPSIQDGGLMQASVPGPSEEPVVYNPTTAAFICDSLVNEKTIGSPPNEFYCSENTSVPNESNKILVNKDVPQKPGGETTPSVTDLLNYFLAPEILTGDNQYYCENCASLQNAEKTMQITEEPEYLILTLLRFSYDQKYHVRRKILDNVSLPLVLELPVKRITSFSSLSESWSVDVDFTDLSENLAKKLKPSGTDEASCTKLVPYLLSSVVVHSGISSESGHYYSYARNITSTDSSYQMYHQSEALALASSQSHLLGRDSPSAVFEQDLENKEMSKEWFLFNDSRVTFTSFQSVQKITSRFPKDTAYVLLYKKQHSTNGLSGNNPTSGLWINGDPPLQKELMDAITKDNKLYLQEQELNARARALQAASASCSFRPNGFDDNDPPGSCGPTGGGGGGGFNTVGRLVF

B1: usp_38_diff_out_9_172_624 (protein)
chain: DLESKRFKIQWLLADAIDLLQKIAKKADEENKKKLIEAAMLLLKASQLVVEGGDKEEILKLLEEAKKLVKELAKKDPKNKKELEEAIKLIEEAIKLVKEL
B2: usp_38_diff_out_5_91_614 (protein)
chain: EERRKKLIEKAEEAAKKLEEAAKRLEAGEDYTKDIEEAIELYREIAAALADGDARERRLSLTAAGMALALEKLGEYPKDLQIAMLKAHADVAKEMAEQLK
B3: usp_38_diff_out_5_80_613 (protein)
chain: SLLEEARRLAEEALKAEDLETFEELLKQLVETVRRAAEEALERGTLDETVRELSGILLELDKEVRKSSNKEKKKLAKEYLNQAVDVLAAAELRALEREAA
B4: usp_38_diff_out_5_164_606 (protein)
chain: MVEEALKRMEEIAKELEAKLKALLAEAKKNPAKLAEYEKQITDATNEALDELNEITTKALEANPEKADEILEHYDRVVTRMLTAYNAAKAELAALKKEAA
B5: usp_38_diff_out_5_91_618 (protein)
chain: AEARAEQIRLAEEAARLLEEAARRLEAGEDYTADVERAIALFRELAAALAGGDARQRRLSLTAAGLALALEELPRYSRELQIAMLRAHADVARAMAEELR
B6: usp_38_diff_out_5_164_610 (protein)
chain: GVEELLKEMEEIKKETLEKLDKLLEEAKKNPEKLDEYKKEINELTNEAIDKMNELTTEALELDPERAEEILRHYDEIMTELLTHKQKVLDEIEKLKKEKE
B7: usp_38_diff_out_5_91_622 (protein)
chain: EETRKEAVKLAKEAAEALKKAAELLEKGEDYTEELKKAYEALTKLAELLAKGDAREQRLALTAAGIAEALKELPRYPKELQIAMLKELADVAKELAEQLE
B8: usp_38_diff_out_5_91_617 (protein)
chain: EEERRRLIELAEEAAELLKKAAELLEKGEDYTEAVKKAIELLKELAKLLAGGDSRERRLSLTAAGMAEALEELDKYPKELQIAMLKAMADVAKEMAEQLR
B9: usp_38_diff_out_5_164_611 (protein)
chain: EVERIREEFEARADATLAALRALLAQARADPATARAALAQAEALVDDLADFYVEAVEEVNEADPSKVEEFLREASRRLEELSALVAELRALARAQAEAEA
B10: usp_38_diff_out_5_164_607 (protein)
chain: GVEEALKELEKTAEELKKKLKELLEEAKKNPEKLDEYKKKITEAVNEAIDKINEITTKALEAHPEQADEILRHYDEVVTEMLTEYNAALEELEKLKKEAA
B11: usp_38_diff_out_5_164_612 (protein)
chain: AVEAIRAEFEAAADAALAELKALLAEAKADPSKVEEKLKEAEAVLDELLDLLVEATERVAEEDPSQVEAFLREADARLEELLGIIAEIRELARKVREAKA
B12: usp_38_diff_out_9_42_629 (protein)
chain: RKELEERLLELIRETGEVLREAEEVLRELREVDPEAARRFRREVAELLDKIDDKLLKAQRLLLQDESKYPEAQAALDEAERLVEELRRLAEEWRRRLKER
B13: usp_38_diff_out_5_91_615 (protein)
chain: EERRKELIKKAKEAAKKLKEAAELLEKGEDYTKEIEEAIKLYKELAEALAGGNARERRLSLTAAGAAIALEKLDEYPKELQIAMLKAHAEVTKQMAEELE
B14: usp_38_diff_out_5_164_608 (protein)
chain: GVEEALEELRKIREELEKKLKELLEKAKENPEKLEEYKKEITKAMDEAIDKMNEITTRALEAHPERAEEILREYDEEVTKMLKEYNEVMEKLKKLEEEYK
B15: usp_38_diff_out_5_91_621 (protein)
chain: EERRKELIKLAEEAAKLLEKAAELLEKGEDYTEAIKKAIELYKKLAEELKGGGPRERRLSLTAAGAAIALEELPKYSKELQIAMLKELADVTKELAEELK
B16: usp_38_diff_out_9_42_625 (protein)
chain: MKELEEKREETLKLIAEAGRYVDEVIERLAKLDPELARELRREAAEAHDKIVELTQEANKYYLAGEETKEEFLAKLDEIKKIVDELRKRAEELLAAAEAA
B17: usp_38_diff_out_5_91_623 (protein)
chain: AERREEAVRLAKEAAEYLKKAAELLEAGEDYTEEIKRAREALTRAAELLAKGNAREQRLALTAAGMAEALDELPRYSKELQIAMLKELADVAKELAEQLA
B18: usp_38_diff_out_5_91_616 (protein)
chain: EEERKKIIEKAEELARLLKEAAELLEKGEDYTENIKRAIKLAEELAKALAGGDARERRLSLTFAGLAEALKEIENYPKELQIAMLKAHADVAEEAAELLK
B19: usp_38_diff_out_5_164_609 (protein)
chain: MVEEKLKEMEEIRDETIEKLDELLEEAKKNPEKLEEIKKEINELTEEAIDKMNELTTEALEADPERAEEILKHYDELMTELLTHKKEVLEEIEKLKKEKE

Target: T1, USP38, Q8NB14
Test: median log2 fold change of GCK-ALFA target abundance (FLAG IP / Myc IP barcode read proportion) (log2 ratio); each designed protein is fused to an ALFA-tag nanobody in HEK293 cells to bring the named protein to FLAG-tagged glucokinase (GCK); Myc marks an untargeted standard; higher = target protein stabilised (more abundant)
Conditions: target protein: 3xFLAG-MCP-GCK-ALFA reporter; HEK293 landing pad (RPLP)
Method in brief: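 Sequencing of reverse-transcribed, amplified circular RNA barcodes from anti-FLAG and anti-Myc immunoprecipitates provided the readout for an ALFA-nanobody-fused binder library recombined into HEK293 landing-pad cells. Those cells were induced with 2 μg mL^−1 doxycycline, transfected with a plasmid expressing a FLAG-tagged target and a Myc-tagged standard, and lysed after 48 h. Target abundance is the per-binder median log2 ratio of FLAG to Myc barcode read proportions. Only barcodes at a proportion of ≥10^−7 in both replicates and binders with ≥3 barcodes per replicate were kept, with a 10^−6 pseudocount added before the two replicates were pooled.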

| Binder | median log2 fold change |
| --- | --- |
| B1 | -0.076 |
| B2 | 0.105 |
| B3 | -0.169 |
| B4 | -0.164 |
| B5 | 0.0905 |
| B6 | -0.17 |
| B7 | 0.0965 |
| B8 | 0.486 |
| B9 | -0.198 |
| B10 | -0.164 |
| B11 | -0.239 |
| B12 | -0.63 |
| B13 | 0.0701 |
| B14 | 0.0441 |
| B15 | 0.214 |
| B16 | 0.146 |
| B17 | 0.1 |
| B18 | 0.153 |
| B19 | 0.206 |
